# CBFb RUNX1 block – blocks binding between human CBF-beta and RUNX1; Potency, µM (highest dose often 59.8 µM), for inactives: at the top dose activity, negative = inhibition, actives largely listed as inhibitors; AlphaScreen CBFb-His/RUNX1-biotin binding, biochemical; AID 1477; Q01196+Q13951; 230,000 tested, under 10 active; also: % of control where 0% means no effect
#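 Room-temperature protein-protein interaction test with 30 nM each of His-tagged CBF-beta and biotinylated RUNX1, 15 min with compound, then 90 min with nickel plus streptavidin beads. Signal read in AlphaScreen mode.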
# PLK1 PBD inh – PLK1 (human) polo-box domain binding inhibition; P53350; Plk1 PBD binding of FITC phosphopeptide, fluorescence polarization; Potency, µM, for inactives: max response, negative = inhibition, usual class: inhibitors; 360,000 compounds, 2.8% hits; AID 720504; also: potency is read from the fitted curve at half-maximal effect; series mostly up to about 57 µM; % is scaled to controls: 0 for no effect and ±100 for the full control effect; nearly all actives have a fitted effect of over 65% in size
# Target sequence (P53350 whole entry, looked up, the tested form may be a part): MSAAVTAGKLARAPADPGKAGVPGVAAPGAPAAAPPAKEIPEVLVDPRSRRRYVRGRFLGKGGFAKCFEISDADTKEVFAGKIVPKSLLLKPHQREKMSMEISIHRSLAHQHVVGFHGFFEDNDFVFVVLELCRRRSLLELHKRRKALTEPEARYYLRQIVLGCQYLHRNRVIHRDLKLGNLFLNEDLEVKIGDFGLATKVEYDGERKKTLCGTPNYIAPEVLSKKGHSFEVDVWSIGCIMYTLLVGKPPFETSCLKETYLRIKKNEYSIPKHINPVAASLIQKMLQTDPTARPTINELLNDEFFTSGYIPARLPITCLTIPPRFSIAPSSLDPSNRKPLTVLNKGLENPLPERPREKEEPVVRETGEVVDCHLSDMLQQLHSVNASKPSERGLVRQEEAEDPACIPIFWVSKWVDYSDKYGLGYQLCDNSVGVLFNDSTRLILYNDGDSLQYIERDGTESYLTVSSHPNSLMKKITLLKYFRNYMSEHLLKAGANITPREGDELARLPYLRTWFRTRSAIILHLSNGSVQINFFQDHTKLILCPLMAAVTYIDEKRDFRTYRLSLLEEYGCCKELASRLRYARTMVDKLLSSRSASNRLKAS
# MBNL1-CUG inh – blocks human MBNL1 binding to CUG repeat RNA; TR-FRET MBNL1-His/biotin-(CUG)12 binding, 665/545 ratio; Q9NR56; 280,000 compounds, 0.036% hits; Potency, µM (series often up to 57.5 µM), for inactives: at the top dose activity change, negative = inhibition, hits mostly inhibitors; active = well fitted inhibition curve with a large enough effect in the signal ratio, with a control signal flat, not every such curve was filed as active; inconclusive = small, poorly fitted or top-dose-only effect, or effect the other way, or a change in a side signal; inactive = no such curve, though single readings can be large or run the other way; the % refers to the signal ratio; also: potency is read from the fitted curve at half-maximal effect; % is scaled to controls: 0 for no effect and ±100 for the full control effect
#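 Ratiometric TR-FRET (665 over 545 nm, excitation 340 nm) tracks disruption of MBNL1-His/biotin-(CUG)12 complex after 60 min at room temperature, with compounds at 92 nM to 58 uM final.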
# VDR inh – vitamin D3 receptor (human) inhibition | AID 504847 | Potency, µM, for inactives: max response, negative = inhibition, actives largely listed as inhibitors | VDR-SRC2-3 peptide fluorescence polarization, 2 h | 400,000 compounds, 0.93% hits | P11473; also: potency is read from the fitted curve at half-maximal effect; % is scaled to controls: 0 for no effect and ±100 for the full control effect
#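 Fluorescence polarization assay of small-molecule disruption of VDR binding to coregulator peptide SRC2-3. Compounds and controls pin-transferred, then read after 2 h incubation at ambient room temperature.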
# KCNH2 3.1 inh – inhibitors of human KCNH2 3.1 potassium channel isoform | U2OS KCNH2 3.1, thallium flux FluxOr; stronger effect = lower value | activity change, % (tested at about 1.8 µM) | 340,000 compounds, 0.95% hits;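 active = maximum activity change below -70%; inconclusive = maximum activity change from -70% to -50%; inactive = maximum activity change above -50%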;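 also: thallium influx rate constant from kinetic fluorescence after stimulation buffer; % is scaled to controls: 0 for no effect and ±100 for the full control effect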
#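 Channel expression came from 3.1 mutant virus (1.77 x 10^8 /mL) applied to suspended U2OS cells for 4 h. Flux was tracked with FluxOr dye plus Red40 quencher, and kinetic rate constants normalized to controls.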
# KCNH2 WT inh – blocks the wildtype human KCNH2 potassium channel. AID 720551. 340,000 compounds, 0.37% hits. activity change, % at 1.84 µM. U2OS, BacMam KCNH2, thallium flux FluxOr; stronger effect = lower value. Q12809;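 active = maximum activity change below -70%; inconclusive = maximum activity change between -70% and -50%; inactive = maximum activity change above -50%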; also: % is scaled to controls: 0 for no effect and ±100 for the full control effect
#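 U2OS cells were transduced with wild-type KCNH2 virus (2.03 x 10^8 / mL) for 4 h at room temperature, then cultured overnight at 37 C. Thallium flux was read with FluxOr dye. Rate constants were normalized to DMSO controls.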
# * hit, by the source's call; u = inconclusive; x = no result shown; ! = not active in a repeat; [ ] = remark or other dose. Sampled rows, rich in hits. Any-hit rate of the full collection: about 3.8%. Unless noted, calls follow the shape of the dose curve; as a rule, active = well fitted curve in the direction sought with a large enough effect; inconclusive = small, poorly fitted or top-dose-only effect, or another doubt; inactive = no such curve, though single readings can be large; an effect the other way counts as inactive or inconclusive.
SMILES,CBFb RUNX1 block,PLK1 PBD inh,MBNL1-CUG inh,VDR inh,KCNH2 3.1 inh,KCNH2 WT inh
Cc1cc(/C=C(\C#N)C(=O)NCCc2c[nH]c3ccccc23)c(C)n1C,-14%,-7%,23%,11%,-47,-11
CC(CN1CCCC1)OC(=O)c1ccc(Cl)cc1 (stereo unspecified),x,-3%,-6%,9%,-17,-5
COc1c2occc2c(OC)c2c(=O)cc(C)oc12,20%,-19%,-13%,-4%,1,-3
Cc1ccc(N=N/C(=C\O)C(=O)c2ccc(Cl)cc2)cc1,u,24µM*,-1%,3%,-4,-2
CCOC(=O)c1cnc(SC2CCc3ccccc3C2=O)nc1N (stereo unspecified),0%,27µM*,-2%,10%,-7,-7
CO/N=C(\C(=O)N[C@@H]1C(=O)N2C(C(=O)O)=C(COC(C)=O)CS[C@H]12)c1csc(N)n1,-16%,x,x,71µM*,x,x
CN(C)S(=O)(=O)c1ccc(C(=O)Nc2nnc(-c3cccs3)o2)cc1,-12%,u,0%,-10%,-5,x
C=CCn1nnnc1-c1cccc(Cl)c1,16%,27µM*,-16%,-5%,-24,-3
Cc1ccnc2c(N3C(=O)C4C5C=CC(C5)C4(C)C3=O)cccc12 (stereo unspecified),7%,-10%,8%,-21%,1,3
COC(=O)[C@@]12CCCN1[C@H](c1ccc(-c3cccc(Cl)c3)c(OC)c1)[C@H]1C(=O)N(C)C(=O)[C@H]12,x,1%,x,-9%,-100*,-1
Cc1ccccc1-c1nc(CN2CCC(C(=O)NC(C)C)CC2)c(C)o1,x,x,x,6%,x,x
Cc1ccc(CNC(=O)Nc2cc(C(=O)NCc3cccc(F)c3)ccc2N2CCCC2)cc1,x,x,x,4%,x,x
Cc1cccc(N(CC(=O)NCCSCc2ccc(Cl)cc2)S(C)(=O)=O)c1C,x,x,x,-3%,x,x
CC(=O)N[C@@H](CSC/C=C(\C)CC/C=C(\C)CC/C=C(\C)CCC=C(C)C)C(=O)O,-3%,x,x,35µM*!,x,x
CC(C)(C)c1ccc(C(=O)NC(=S)NNC(=O)COc2ccccc2)cc1,x,u,-1%,-6%,-30,-19
Cn1nnc2c(NCc3ccc(Cl)cc3)ncnc21,x,x,x,10%,x,x
COc1ccc(OCCN(C)Cc2c(O)ccc3ccccc23)cc1,x,8.4µM*,3%,u,-37,12
Cc1ccc(S(=O)(=O)N2[C@@H](c3ccccc3)C(C(=O)O)=CC[C@H]2c2ccc(Cl)cc2)cc1,x,24µM*,x,u,1,0
CC(C)CN(Cc1cc(=O)oc2cc(-c3ccccc3)c(O)cc12)CC(C)C,7%,30µM*,5%,-24%,-1,-27
CCOC(=O)CNC(=O)c1cc2c(=O)n3cccc(C)c3nc2n1C,x,x,x,-2%,x,x
COc1ccc(Cc2nn3c(Cn4nnc5ccccc54)nnc3s2)cc1,-7%,21µM*,5%,u,-4,-9
CSc1cccc(CN2CCCC(CNC(=O)c3ccc(F)cc3)C2)c1 (stereo unspecified),4%,1%,-13%,-12%,-21,19
Cc1ccccc1N1C(S)=C(C#N)C(=O)NC1c1cccs1 (stereo unspecified),1%,u,0%,22µM*,-14,-6
COc1ccc(CNC(=O)Cn2c(=O)c3cccn3c3cccnc32)cc1,x,x,x,10%,x,x
N#Cc1nc(-c2ccccc2Cl)oc1NCC1CCCO1 (stereo unspecified),-6%,-17%,1%,-8%,-72*,-14
Cc1cccc(NC(=S)NC(=O)c2cc(-c3ccccc3)nc3ccccc23)c1,-13%,-10%,-1%,-9%,-2,-18
COc1ccc(/C=C2\COc3ccccc3C2=O)c(OC)c1,x,-12%,3%,u,0,0
COc1ccc(N=CC2=C(O)CC(c3ccccc3)CC2=O)c(OC)c1 (stereo unspecified),-7%,21µM*,x,u,12,3
OC(CNCCC(c1ccccc1)c1ccccc1)COc1ccccc1 (stereo unspecified),-7%,2%,3%,-9%,-97*,-11

# Source: PubChem
